11 substances from ChEMBL document CHEMBL1201862, “PubChem BioAssay data set” (2004) can be followed below.

Screen size: about 54,000 sequences; about 2,800 (5.2%) were called active. Rule as the data show it: active = GI50 up to about 1.1 µM and inactive = higher. These entries were drawn from the full list. Potency and affinity values are given separately.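 Where inhibition never reached the appropriate level, the endpoint shown equals the highest concentration tested. Otherwise, values were interpolated linearly from a five-concentration, 48-hour dose response in 96-well plates. GI50 is the concentration that inhibits growth by half.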

This assay concerns NCI-H226. The assay is described as follows: NCI tumour cell line growth inhibition, 48 h.
On to “cis-Bis[[(trimethylsilyl)methyl]amino]tetrachloroplatinum(IV), CHEMBL2146191”, for which the GI50 came to 13.6 µM. Regarding CISPLATIN, CHEMBL11359, the GI50 worked out at 5.05 µM. “[Bis(aminomethyl)dimethylsilane]tetrachloroplatinum(IV), CHEMBL2146190” gave a GI50 of 4.49 µM. In the case of “[Bis(aminomethyl)tetramethylenesilane]tetrachloropaltinum(IV), CHEMBL2146189”, the GI50 came out at 8.18 µM. With “[Bis(aminomethyl)tetramethylenesilane]dichloropaltinum(II), CHEMBL2146205” the figure was 32.9 µM; with “mu-(1,7-nanodiamine-N,N')bis-(cis-aminedichloroplatimum (II)), CHEMBL2146215”, 1.07 µM. With “[Bis(aminomethyl)pentamethylenesilane]dichloropaltinum(II), CHEMBL2146202” the figure was 1.43 µM; with “[Bis(aminomethyl)ethylmethylsilane]tetrachloroplatinum(IV), CHEMBL2146192”, 5.75 µM; with “[Bis(aminomethyl)diethylsilane]tetrachloroplatinum(IV), CHEMBL2146203”, 1.5 µM. As for “[Bis(aminomethyl)pentamethylenesilane]tetrachloropaltinum(IV), CHEMBL2146204”, the GI50 was determined as 3.88 µM. With “[Bis(aminomethyl)dimethylsilane]dichloroplatinum (II), CHEMBL2146201” the figure was 35.8 µM.
